# Laboratory results reported in PubChem BioAssay.
# How the values were obtained:
# [1] = test system: Human papillomavirus type 1a protein E7 (residues 44-93); assay: HPV1a E7 fragment binders on microarrays, primary screen, biochemical, small-molecule microarray, residues 44-93, 635 nm fluorescence (AID 1108); details: small-molecule microarray binding, fluorescence 635 nm; higher = more signal;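 also: E7 fragment applied at 1 µg/mL in TBST for 1 h at 4 C; score combines spot fluorescence with its signal to noise ratio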
# [2] = modulators of HCV replicon luciferase signal, primary screen, HCV replication inhibitor project, Huh7 cells, luciferase reporter (AID 1109); details: 48 h, higher = more signal;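 also: huh7 hepatoma cells harbouring a luciferase neomycin HCV replicon reporter; luciferase luminescence as measure of HCV replicon replication; test concentration not given here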
# [3] = target: Left-right determination factor 2 (Homo sapiens) (UniProt O00292); assay: LEFTY2 binders on small-molecule microarrays, primary screen, biochemical, small-molecule microarray, 635 nm fluorescence scan (AID 1110); details: LEFTY2 binding, higher = more signal
# [4] = target: Calmodulin-1 (Homo sapiens) (UniProt P0DP23); assay: CALM1 binders on microarrays, EGTA buffer, profiling panel, biochemical, small-molecule microarray, Cy5-labelled CALM1 (AID 1111); details: Cy5-CALM1 binding fluorescence, higher = more signal;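 also: labelled calmodulin applied in Tris saline Tween buffer holding calcium plus EGTA and DTT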
# [5] = target: Calmodulin-1 (Homo sapiens) (UniProt P0DP23); assay: calcium-bound CALM1 binders on microarrays, profiling panel, artefact control for SMM control-protein annotation, biochemical, small-molecule microarray, Cy5-labelled CALM1, plus calcium (AID 1112); details: Cy5-CALM1 binding fluorescence, higher = more signal;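 also: score merges spot fluorescence with signal to noise from triplicate slides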
# [6] = small-molecule microarray binders of probe aWnt5a, primary screen, biochemical, biotinylated probe, 635/667 nm fluorescence (AID 1113); details: higher = more signal;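 also: score merges 667 nm fluorescence intensity with signal-to-noise per printed feature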
# [7] = small-molecule microarray binders of probe aShh, primary screen, biochemical, biotinylated probe, 635/667 nm fluorescence (AID 1114); details: higher = more signal;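 also: probe is biotin-labelled aShh protein from a stem cell growth factor screen; measures binding of labelled protein to compounds printed on the slide; score merges feature fluorescence at 667 nm with signal-to-noise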
# [8] = small-molecule microarray binders of probe aNog, primary screen, biochemical, biotinylated probe, 635/667 nm fluorescence (AID 1115); details: higher = more signal;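 also: probe is biotinylated aNog protein used at 0.15 µg/mL for 1 h at 4 C; z-score combines 667 nm fluorescence of each spot with its signal to noise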
# [9] = target: Torsin-1A-interacting protein 1 (Homo sapiens) (UniProt Q5JTV8); assay: LAP1 binders from COS7 cell lysate, primary screen, small-molecule microarray, 635/667 nm fluorescence (AID 1116); details: COS7-hLAP1 lysate binding, 635 nm fluorescence, higher = more signal
# [10] = target: Alpha-bungarotoxin (Bungarus multicinctus) (UniProt P60615); assay: alpha-bungarotoxin binders on microarray, profiling panel, artefact control for SMM control protein annotation, biochemical, small-molecule microarray, Alexa647 label, 635/667 nm fluorescence (AID 1117); details: alpha-BTX-A647 binding fluorescence, higher = more signal
# Sequence of Alpha-bungarotoxin (Bungarus multicinctus) (P60615 whole entry, looked up): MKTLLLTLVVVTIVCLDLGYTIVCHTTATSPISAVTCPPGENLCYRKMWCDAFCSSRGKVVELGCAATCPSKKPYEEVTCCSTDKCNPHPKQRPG
# Sequence of Torsin-1A-interacting protein 1 (Homo sapiens) (Q5JTV8 whole entry, looked up): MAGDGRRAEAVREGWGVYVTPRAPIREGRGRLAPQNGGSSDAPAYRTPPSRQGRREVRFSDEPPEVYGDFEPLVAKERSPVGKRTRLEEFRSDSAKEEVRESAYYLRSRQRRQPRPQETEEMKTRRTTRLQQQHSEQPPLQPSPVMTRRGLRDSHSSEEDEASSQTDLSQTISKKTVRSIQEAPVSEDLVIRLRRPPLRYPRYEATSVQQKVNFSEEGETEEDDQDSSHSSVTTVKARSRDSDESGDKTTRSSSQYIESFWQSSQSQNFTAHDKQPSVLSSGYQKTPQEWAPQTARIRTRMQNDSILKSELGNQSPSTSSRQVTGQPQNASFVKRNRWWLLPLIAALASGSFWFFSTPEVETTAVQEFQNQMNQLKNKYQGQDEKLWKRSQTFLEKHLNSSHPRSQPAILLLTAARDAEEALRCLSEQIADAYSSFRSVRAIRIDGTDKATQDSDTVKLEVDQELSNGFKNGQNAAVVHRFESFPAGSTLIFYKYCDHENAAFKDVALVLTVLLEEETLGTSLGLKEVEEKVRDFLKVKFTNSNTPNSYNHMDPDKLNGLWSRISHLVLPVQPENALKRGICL
# Sequence of Left-right determination factor 2 (Homo sapiens) (O00292 whole entry, looked up): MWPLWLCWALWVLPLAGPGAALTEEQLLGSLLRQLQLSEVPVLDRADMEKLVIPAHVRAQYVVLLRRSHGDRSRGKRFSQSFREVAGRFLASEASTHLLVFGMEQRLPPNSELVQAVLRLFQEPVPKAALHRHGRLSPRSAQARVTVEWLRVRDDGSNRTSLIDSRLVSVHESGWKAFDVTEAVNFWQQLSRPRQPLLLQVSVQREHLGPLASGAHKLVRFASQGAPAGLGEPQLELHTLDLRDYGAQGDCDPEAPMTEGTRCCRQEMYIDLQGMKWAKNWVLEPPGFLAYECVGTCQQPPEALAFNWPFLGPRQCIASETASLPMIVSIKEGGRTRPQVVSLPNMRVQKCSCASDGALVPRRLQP
Structure (SMILES),composite z-score [1],z-score [2],composite z-score [3],composite z-score [4],composite z-score [5],composite z-score [6],composite z-score [7],composite z-score [8],composite z-score [9],composite z-score [10]
C=C(COC)C(=O)CC[C@H](OC(=O)c1cccnc1)c1ccccc1OCCO,0.862,-3.13,0.53,-0.0382,-0.689,-0.0479,-0.138,0.437,1.08,0.443
C=CCC(OC(C)=O)[C@@H]1[C@@H](N(Cc2ccc(-c3ccccc3)cc2)C(=O)c2ccc(C)cc2)c2cc(OCCCO)ccc2N1C(=O)Cc1ccc(OC)cc1 (stereo not given in full),0.422,-0.75,0.0181,-0.0181,-0.164,0.0115,-0.273,-0.0579,0.0982,1.73
COCC1C2CC[C@H]3C(OCc4ccc(F)cc4C(F)(F)F)OC[C@]4(C)[C@H]3C2=C(CN4C(=O)OC(C)(C)C)[C@H](C)C1COC (stereo not given in full),1.37,-0.386,-0.13,2.61,1.37,0.0017,0.177,2.19,1.56,0.9
CC(c1ccccc1)C(O)C1C=CC2C(=O)N(c3ccccc3)C(=O)C2N1Nc1ccccc1F (stereo not given),1.4,-1.55,0.0648,-0.32,-0.539,0.0485,-0.203,-0.453,1.03,0.667
C=CCC(OC(C)=O)[C@@H]1[C@@H](N(Cc2ccc(-c3cccc(C(F)(F)F)c3)o2)C(=O)c2ccc(C)cc2)c2cc(OCCCO)ccc2N1C(=O)c1ccc2ccccc2n1 (stereo not given in full),-0.172,-0.462,0.435,-0.619,-0.253,-0.0478,0.278,0.276,-0.0885,1.31
COCCCNC(=O)[C@@]1(C)c2ccccc2C(=O)N(Cc2ccccc2)[C@H]1c1ccc(CO)cc1,1.38,-1.86,-2.9,-0.652,-0.634,-0.124,0.0284,-0.255,1.64,-0.564
CN1C(=O)C2C=CC(C(O)C=Cc3ccc([N+](=O)[O-])cc3)N(N3CCCCC3)C2C1=O (stereo not given),0.974,0.789,0.443,2.44,0.925,0.613,0.926,1.66,0.856,2.07
COC(=O)[C@@]1(Cc2ccc(OC)cc2)[C@H]2c3cc(C(=O)N4CCCC4)n(C[C@H](O)CO)c3C[C@H]2CN1C(=O)c1ccccc1,0.464,-0.439,-0.416,1.14,0.91,-0.252,1.17,1.59,0.707,0.113
C=C[C@@H](C)[C@@H](OC(=O)Nc1ccc(OC)cc1)c1ccc(O)c2ccccc12,0.118,-1.84,0.312,-0.27,-0.667,-0.152,-0.223,-0.409,-0.0999,-0.511
C=CCCN(CC#C[C@H]1Oc2ccccc2S(=O)(=O)N2CCC[C@@H]12)S(=O)(=O)c1ccc(C)cc1,0.328,-1.92,0.148,-0.498,-0.863,-0.0125,0.0048,-0.183,0.631,-0.189
